Laboratory results taken from PubChem BioAssay (NCATS).
Inconclusive results are not listed. Active and inactive are the calls of the source. Calls come from the whole dose curve; as a rule, active = well fitted cell-killing curve with a large enough effect; inconclusive = small, poorly fitted or top-dose-only effect; inactive = flat fitted curve, though single readings scatter.
% is set by controls: 0 for no effect and ±100 for the full control effect; potency is the fitted concentration of half-maximal effect.

Assay: qHTS of pediatric cancer cell lines to identify multiple opportunities for drug repurposing: Primary screen for control Hh wild type fibroblast cells (AID 1347106); note: nearly all actives have a fitted effect of over 55% in size;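 for activity change, negative = cytotoxic: a drop in luminescence marks cytotoxicity and a rise apparent proliferation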
Details: Hh wild-type fibroblast viability, CellTiter-Glo luminescence, 48 h; series mostly up to 46 µM; activity change, negative = cytotoxic: at the top concentration
From the text: Drug repurposing or repositioning has been offered as a strategy for drug development in oncology programs. This approach has special potential for childhood cancers and other rare or orphan diseases, where the expected return on new drug development has been a disincentive to pharmaceuticals.
In this project we exploit the poly-pharmacology of drugs to discover new indications via phenotypic screening of a panel of 19 well-characterized cell lines derived from solid tumors seen in children and adolescents. The goal is to identify approved drugs with previously unrecognized anticancer properties that has the potential to reveal new mechanisms and biological processes involved in carcinogenesis or drug resistance. We employed a titration-based paradigm (quantitative high-throughput screening or qHTS), where all compounds were tested at multiple concentrations for their effect on cell viability. Concentration-response curves (CRCs) were derived directly from the primary screen, and both potency and efficacy values were used to identify compounds with robust bioactivity profiles. We screened the NIH Chemical Genomics Center (NCGC) Pharmaceutical Collection (NPC) and Mechanism Interrogation Plate (MIPE) small molecule collections of approved and investigational compounds against these cell lines; and measured metabolically active cells after 48 hours of compound treatment as a proxy for cell viability.
Assay Submitter: Nathalia J. Martinez, National Center for Advancing Translational Sciences, National Institutes of Health, Rockville, MD, USA; email: natalia.martinez@nih.gov
[1] Shen, M et al. Quantitative high-throughput phenotypic screening of pediatric cancer cell lines identifies multiple opportunities for drug repurposing. Oncotarget 2017 Dec 19;9(4):4758-4772. PMID 29435139.
The cells were obtained from University of North Carolina (UNC), Pediatric Preclinical Testing Program (PPT), and Coriell Institute (CI).
qHTS cell viability assay:
Cells were assayed in growth media at a density of 500-1,000 cells/well. Five microliters of cells were dispensed into 1,536-well, white, solid-bottom, TC-treated plates (Greiner Bio One) using a multidrop dispenser and incubated at 37 degrees C, 5% CO2, under a humidified atmosphere for 5 hours. Twenty-three nanoliters of compounds and controls (neutral control DMSO or positive control bortezomib at final concentration of 2.3 µM) were subsequently transferred by Kalypsys pintool. For primary screens, the MIPE collection was tested at 11-point dilutions (final concentrations range from 0.78 nM to 46 µM) and the NPC collection at 8-point dilutions (final concentrations range from 0.59 nM to 46 µM). Compounds tested in follow-up screens were assayed at 11-point dilutions. Cells were incubated for 48 hours, followed by addition of 3 µL of CellTiter-Glo (Promega). After a 15 min incubation at room temperature, samples were analyzed for luminescence intensity using a ViewLux High-throughput CCD imager equipped with clear filters.
In the case of `CON=C(C(=O)N[C@@H]1C(=O)N2C(C(=O)O)=C(CSC(=O)c3ccco3)CS[C@H]12)c1csc(N)n1`, the “activity change, negative = cytotoxic” value is reported as 4.09% (inactive). For `Cc1coc2c1C(=O)C(=O)c1c-2ccc2c(C)cccc12`, the “activity change, negative = cytotoxic” value was 9.25% (inactive). With `COc1cccc2c1C(=O)c1c(O)c3c(c(O)c1C2=O)C[C@@](O)(C(=O)CO)C[C@@H]3O[C@H]1C[C@H](N)[C@H](OC2CCCCO2)[C@H](C)O1` (stereo not given in full) the “activity change, negative = cytotoxic” value was -29.8% (inactive). For `CC(C=CC(=O)NO)=C[C@@H](C)C(=O)c1ccc(N(C)C)cc1`, the Potency was 10500 nM (active). For `C[N+]1(C)[C@@H]2C[C@@H](OC(=O)C(O)(c3cccs3)c3cccs3)C[C@H]1[C@@H]1O[C@@H]12`, the “activity change, negative = cytotoxic” value was 7.43% (inactive). With `O=C(NCc1ccccc1)[C@H](Cc1ccccc1)NC(=O)[C@@H]1O[C@@H]1C(=O)NCCc1ccc(O)cc1` the “activity change, negative = cytotoxic” value was -3.33% (inactive). For `CC(=O)N[C@@H]1[C@H](O[C@@H]2c3ccc(c(Cl)c3)Oc3cc4cc(c3O[C@H]3O[C@H](CO)[C@@H](O)[C@H](O)[C@H]3NC(=O)CCCCCCCC(C)C)Oc3ccc(cc3Cl)C[C@H]3NC(=O)[C@H](N)c5ccc(O)c(c5)Oc5cc(O)cc(c5)[C@H](NC3=O)C(=O)N[C@H]4C(=O)N[C@H]3C(=O)N[C@@H]2C(=O)N[C@@H](C(=O)O)c2cc(O)cc(O[C@H]4O[C@H](CO)[C@@H](O)[C@H](O)[C@H]4O)c2-c2cc3ccc2O)O[C@H](CO)[C@@H](O)[C@@H]1O`, the “activity change, negative = cytotoxic” value was -3.27% (inactive). In the case of `C#CCC(Cc1cnc2nc(N)nc(N)c2n1)c1ccc(C(=O)N[C@@H](CCC(=O)O)C(=O)O)cc1` (stereo not given in full), the “activity change, negative = cytotoxic” value is reported as -0.493% (inactive). With `Cc1cnc(NC(=O)Nc2cc(Br)c(C)cc2OC[C@@H]2CNCCO2)cn1` the “activity change, negative = cytotoxic” value was 5.55% (inactive). With `C=C(C)[C@@H]1CC[C@]2(C(=O)O)CC[C@]3(C)[C@H](CC[C@@H]4[C@@]5(C)CC[C@H](O)C(C)(C)[C@@H]5CC[C@]43C)[C@@H]12` the “activity change, negative = cytotoxic” value was 18.9% (inactive). For `CN1[C@H]2CC(OC(=O)[C@@H](CO)c3ccccc3)C[C@H]1[C@H]1O[C@H]12` (stereo not given in full), the “activity change, negative = cytotoxic” value was 15.9% [at 16.1 µM] (inactive). For `CCN1CCN(C(=O)N[C@H](C(=O)N[C@@H]2C(=O)N3C(C(=O)O)=C(CSc4nnnn4C)CS[C@@H]23)c2ccc(O)cc2)C(=O)C1=O`, the activity change, negative = cytotoxic was -2.3% [at 9.22 µM] (inactive). In the case of `C[C@]12CCC(=O)C=C1[C@@H]1CC1[C@H]1[C@H]3[C@@H]4C[C@H]4[C@@]4(CCC(=O)O4)[C@@]3(C)CC[C@H]12` (stereo not given in full), the “activity change, negative = cytotoxic” value is reported as -9.17% (inactive). With `C[C@H](CCC(=O)O)[C@H]1CCC2C3C[C@H](O)[C@@H]4C[C@H](O)CC[C@]4(C)C3CC[C@@]21C` (stereo not given in full) the “activity change, negative = cytotoxic” value was 0.0432% (inactive). With `CC[C@H]1OC(=O)[C@H](C)[C@@H](O[C@H]2C[C@@](C)(OC)[C@@H](O)[C@H](C)O2)[C@H](C)[C@@H](O[C@@H]2O[C@@H](C)C[C@H](N(C)C)[C@@H]2O)[C@](C)(O)C[C@@H](C)C(=O)[C@H](C)[C@@H](O)[C@]1(C)O` the “activity change, negative = cytotoxic” value was 8.73% (inactive). For `COC(=O)[C@@H]1CC2=CC(=O)CC[C@]2(C)[C@@]23O[C@@H]2C[C@@]2(C)[C@H](CC[C@@]24CCC(=O)O4)[C@@H]13`, the “activity change, negative = cytotoxic” value was 14.7% (inactive). In the case of `CCCCOc1ccc(C(=O)Nc2ccc(F)cc2F)cc1`, the “activity change, negative = cytotoxic” value is reported as -6.2% (inactive). For `Cn1cc(C[C@@H](N)C(=O)O)c2ccccc21`, the “activity change, negative = cytotoxic” value was 17.3% [at 16.1 µM] (inactive). For `CN(C)c1ccc(C(=O)NCCCCCCC(=O)NO)cc1`, the Potency was 3720 nM (active). With `C=C1C(=O)O[C@H]2[C@@H]1CCC(C)=CCC[C@@]1(C)O[C@@H]21` the “activity change, negative = cytotoxic” value was 41.7% (inactive). For `CC(=O)O[C@@]12CO[C@H]1C[C@H](O)[C@@]1(C)C(=O)[C@H](O)C3=C(C)[C@@H](OC(=O)C(O)[C@@H](NC(=O)OC(C)(C)C)c4ccccc4)C[C@@](O)([C@@H](OC(=O)c4ccccc4)[C@@H]21)C3(C)C` (stereo not given in full), the “activity change, negative = cytotoxic” value was -12.7% (inactive). For `CCOC(=O)N1CCN([N+]([O-])=NOc2ccc([N+](=O)[O-])cc2[N+](=O)[O-])CC1`, the “activity change, negative = cytotoxic” value was -0.66% (inactive). In the case of `C[C@H]1C[C@H]2[C@@H]3CCC4=CC(=O)C=C[C@]4(C)[C@@H]3C(=O)C[C@]2(C)[C@@]1(O)C(=O)CO`, the “activity change, negative = cytotoxic” value is reported as 0.436% (inactive). For `O=C(C=CC=Cc1ccc2c(c1)OCO2)N1CCCCC1`, the “activity change, negative = cytotoxic” value was 9.67% (inactive). With `C[C@@]12C[C@@]3(O)O[C@@H](O1)[C@]1(COC(=O)c4ccccc4)[C@@H]3C[C@@]12O[C@@H]1O[C@H](CO)[C@@H](O)[C@H](O)[C@@H]1O` the “activity change, negative = cytotoxic” value was 2.11% (inactive). For `Cn1cc(C=CC(=O)c2cccc(F)c2)cc1C=CC(=O)NO`, the “activity change, negative = cytotoxic” value was -16.1% (inactive). In the case of `COc1cc(C[C@@H](CO)[C@H](CO)Cc2ccc(O)c(OC)c2)ccc1O`, the Potency is reported as 418 nM (active). With `COc1ccc(C(C)=O)c(O)c1` the “activity change, negative = cytotoxic” value was 2.72% (inactive). With `NC(=O)c1ncn([C@@H]2O[C@H](CO)[C@@H](O)[C@@H]2O)c1N` the “activity change, negative = cytotoxic” value was -1.33% (inactive). With `Nc1cccc2c1C(=O)N(C1CCC(=O)NC1=O)C2=O` (stereo not given) the “activity change, negative = cytotoxic” value was 5.84% (inactive). In the case of `CC(=O)N1CCN(c2ccc(OCc3nn(C)c(C)c3-c3cccc4c(CCCOc5cccc6ccccc56)c(C(=O)O)n(Cc5cccnc5)c34)cc2)CC1`, the Potency is reported as 526 nM (active). For `CC(=O)N[C@H]1[C@@H]([C@H](O)[C@H](O)CO)OC(C(=O)O)=C[C@@H]1N=C(N)N`, the “activity change, negative = cytotoxic” value was 18.1% (inactive). For `CCCNS(=O)(=O)Nc1ncnc(OCCOc2ncc(Br)cn2)c1-c1ccc(Br)cc1`, the “activity change, negative = cytotoxic” value was 10.2% (inactive). For `O=C(C=CC#Cc1cccc(NS(=O)(=O)c2ccccc2)c1)NO`, the “activity change, negative = cytotoxic” value was -16.9% (inactive). For `C[C@]12CC[C@@H]3c4ccc(O)cc4CC[C@H]3[C@H]1CC[C@H]2O`, the “activity change, negative = cytotoxic” value was 4.32% (inactive). For `CC1(C)O[C@@H]2C[C@H]3[C@@H]4CCC5=CC(=O)C=C[C@]5(C)[C@@H]4[C@@H](O)C[C@]3(C)[C@]2(C(=O)CO)O1`, the “activity change, negative = cytotoxic” value was -9.45% (inactive). With `CC1=C(C(=O)Nc2cc3cn[nH]c3cc2F)C(c2ccc(Cl)cc2F)N=C(c2ccnc(Cl)c2)N1` (stereo not given) the “activity change, negative = cytotoxic” value was -0.374% (inactive). With `CCOC(=O)C1=C(C)NC(=S)NC1c1cccc(O)c1` (stereo not given) the “activity change, negative = cytotoxic” value was -0.0179% (inactive). In the case of `C=CC(=O)Nc1ccc2ncnc(Nc3ccc(OCc4cccc(F)c4)c(Cl)c3)c2c1`, the “activity change, negative = cytotoxic” value is reported as -0.273% (inactive). In the case of `CC[C@H]1OC(=O)[C@H](C)[C@@H](O[C@H]2C[C@@](C)(OC)[C@@H](O)[C@H](C)O2)[C@H](C)[C@@H](O[C@@H]2O[C@H](C)C[C@H](N(C)C)[C@@H]2O)[C@](C)(OC)C[C@@H](C)C(=O)[C@H](C)[C@@H](O)[C@]1(C)O`, the “activity change, negative = cytotoxic” value is reported as 4.79% (inactive).
